High-throughput results: PubChem, National Center for Advancing Translational Sciences (NCATS)
CBFb-RUNX1 inh: blocks binding between human CBF-beta and RUNX1. Q01196+Q13951. AlphaScreen CBFb-His/RUNX1-biotin binding, biochemical. Potency, µM (titrated, usually from 59.8 µM), inactives show at the top dose activity, negative = inhibition, usual class: inhibitors. 230,000 tested, under 10 active; further: % of control where 0% means no effect
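Bead-based AlphaScreen assay; binding partners His-tagged CBF-beta and biotinylated RUNX1 at 30 nM each. Compound exposure 15 min after a 20-min protein preincubation; bead step 90 min; all steps at room temperature.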
VDR inh: blocks the human vitamin D receptor. P11473. VDR-SRC2-3 peptide fluorescence polarization, 2 h. Potency, µM, for inactives: max response, negative = inhibition, most hits filed as inhibitors. 400,000 tested, 0.93% active. AID 504847; further: potency means the concentration at half of the fitted maximal effect; on the % scale 0 is the no-effect control and ±100 the full control effect
Target sequence (P11473 whole entry, looked up): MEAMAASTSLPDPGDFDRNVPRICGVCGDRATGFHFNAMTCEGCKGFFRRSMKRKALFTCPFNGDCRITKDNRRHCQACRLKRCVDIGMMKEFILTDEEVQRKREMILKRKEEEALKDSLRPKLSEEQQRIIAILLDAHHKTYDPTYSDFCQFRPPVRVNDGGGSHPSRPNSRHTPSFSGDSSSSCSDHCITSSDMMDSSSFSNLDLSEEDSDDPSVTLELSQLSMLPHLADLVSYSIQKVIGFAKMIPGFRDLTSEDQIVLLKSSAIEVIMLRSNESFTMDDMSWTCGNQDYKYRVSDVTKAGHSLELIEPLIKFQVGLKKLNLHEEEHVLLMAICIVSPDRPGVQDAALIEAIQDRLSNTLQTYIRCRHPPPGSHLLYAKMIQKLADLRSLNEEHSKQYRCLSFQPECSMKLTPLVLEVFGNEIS
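After 23 nl compound addition and a short centrifugation, plates sat for 2 hours at ambient temperature; polarization of fluorescence then indicated loss of VDR binding to peptide SRC2-3.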
MBNL1-CUG inh: inhibitors of human MBNL1 binding to CUG repeat RNA | Q9NR56 | TR-FRET MBNL1-His/biotin-(CUG)12 binding, 665/545 ratio | Potency, µM (titrated, usually from 57.5 µM), for the others: at the top dose activity change, negative = inhibition, usual class: inhibitors | 280,000 tested, 0.036% active | AID 2675; active means well fitted inhibition curve with a large enough effect in the signal ratio, with a control signal flat, not every such curve was filed as active; inconclusive means small, poorly fitted or top-dose-only effect, or effect the other way, or a change in a side signal; inactive means no such curve, though single readings can be large or run the other way; the % refers to the signal ratio; further: potency means the concentration at half of the fitted maximal effect; on the % scale 0 is the no-effect control and ±100 the full control effect
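MBNL1-His + Biotin-(CUG)12, cpd titration 92 nM–58 uM; Tb anti-His Ab 0.055 ng/ul, SA-XL665 5 nM (final); 60 min RT; ratiometric 665/545 nm, Ex 340 nm; normalized to buffer and full-complex controls.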
PLK1 PBD inh: inhibitors of human PLK1 polo-box domain binding | Plk1 PBD binding of FITC phosphopeptide, fluorescence polarization | P53350 | Potency, µM, for inactives: max response, negative = inhibition, most hits filed as inhibitors | 360,000 tested, 2.8% active; further: potency means the concentration at half of the fitted maximal effect; series mostly up to about 57 µM; on the % scale 0 is the no-effect control and ±100 the full control effect; nearly all actives have a fitted effect of over 65% in size
KCNH2 3.1 block: inhibitors of human KCNH2 3.1 potassium channel isoform; U2OS KCNH2 3.1, thallium flux FluxOr; stronger effect = lower value; activity change, % (tested at about 1.8 µM); 340,000 tested, 0.95% active; AID 720553;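 active means maximum activity change below -70%; inconclusive means maximum activity change from -70% to -50%; inactive means maximum activity change above -50%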;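 further: thallium influx rate constant from kinetic fluorescence after stimulation buffer; on the % scale 0 is the no-effect control and ±100 the full control effect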
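We transduce U2OS cells with the mutant 3.1 virus, culture them overnight, load FluxOr with Red40 quencher for 45 min, then add stimulation buffer and read kinetically for 2 min to derive a normalized rate constant.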
KCNH2 WT inh: inhibitors of human wildtype KCNH2 potassium channel | Q12809 | U2OS, BacMam KCNH2, thallium flux FluxOr; stronger effect = lower value | activity change, % at 1.84 µM | 340,000 tested, 0.37% active | AID 720551;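 active means maximum activity change below -70%; inconclusive means maximum activity change between -70% and -50%; inactive means maximum activity change above -50%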; further: on the % scale 0 is the no-effect control and ±100 the full control effect
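U2OS cells were transduced with wild-type KCNH2 virus (2.03 x 10^8 / mL) for 4 h at room temperature, then cultured overnight at 37 C. Thallium flux was read with FluxOr dye. Rate constants were normalized to DMSO controls.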
MBNL1-CUG FRET: confirmation of inhibitors of human MBNL1-poly(CUG) RNA binding. 140 tested, 50% active. shares compounds with MBNL1-CUG inh. TR-FRET MBNL1-His / biotin-(CUG)12 binding, 60 min. Potency, µM (titrated, usually from 57.6 µM), without a hit: at the top dose activity change, negative = inhibition, most hits filed as inhibitors. AID 493199
MBNL1 AlphaScrn: MBNL1-CUG RNA binding inhibition, AlphaScreen validation | shares compounds with MBNL1-CUG inh | AlphaScreen MBNL1-His / biotin-(CUG)12 binding | Potency, µM (top dose mostly 57.7 µM), without a hit: top-dose activity, negative = inhibition, usual class: inhibitors | 140 tested, 30% active | AID 493205
Menin-MLL HTRF: hit in HTRF counterscreen for MBNL1-poly(CUG) binding inhibitors; shares compounds with MBNL1-CUG inh; His-Menin/biotin-MLL peptide TR-FRET counterscreen; Potency, µM (series often up to 57.6 µM), inactives show at the top dose activity, negative = inhibition, usual class: inhibitors; 120 tested, 20% active; AID 651843
* = called active by the depositor; ? = inconclusive; . = no result shown. Rows were chosen to be rich in hits. Some 3.8% of all compounds tested hit in one or more screens of this group. Unless noted, the call rests on the fitted dose curve; in most records, active means well fitted curve in the direction sought with a large enough effect; inconclusive means small, poorly fitted or top-dose-only effect, or another doubt; inactive means no such curve, though single readings can be large; an effect the other way counts as inactive or inconclusive.

SMILES	CBFb-RUNX1 inh	VDR inh	MBNL1-CUG inh	PLK1 PBD inh	KCNH2 3.1 block	KCNH2 WT inh	MBNL1-CUG FRET	MBNL1 AlphaScrn	others
CCOC(=O)c1sc(N(C)C)nc1-c1ccccc1	-2%	9%	19%	?	-8	-2	.	.
CC(=O)C1=C(O)C(=O)N(C)C1c1ccccc1[N+](=O)[O-] (stereo unspecified)	8%	?	.	27µM*	-17	5	.	.
COCCn1c(SCC(=O)NCc2ccc3c(c2)OCO3)nnc1-c1c[nH]c2ccccc12	0%	-25%	-1%	-8%	-215*	-149*	.	.
N#Cc1c(N)nc(SCC(=O)NCCc2ccccc2)c(C#N)c1-c1cccs1	?	-3%	134%	-7%	-5	-6	?	-3%	Menin-MLL HTRF=0%
CCOC(=O)Cc1ccc(NC(=O)N2CCOc3ccc(C)cc32)cc1	.	9%	.	.	.	.	.	.
CC1=C(C(=O)NC2CCCCC2C)C2(CCC(C)CC2)OC1=O (stereo unspecified)	10%	-15%	?	-5%	18	9	.	.
Cc1cc(N2CCN(C)CC2)nc2ccc(NC(=S)NCCN3CCc4ccccc4C3)cc12	0%	15%	25µM*	-14%	1	2	-20%	-25%	Menin-MLL HTRF=-19%
CN(CC(=O)Nc1sccc1C#N)C1CCCCC1	11%	-5%	28µM*	?	-10	-6	-22%	-1%	Menin-MLL HTRF=0%
O=C(CCCN1CCC(C(O)c2ccc(F)cc2)CC1)c1ccc(F)cc1 (stereo unspecified)	.	.	.	-3%	.	.	.	.
CCOc1ccc(C(=O)N2CCC(c3nc4ccccc4o3)CC2)cc1	.	15%	.	.	.	.	.	.
Cc1nc2cccnc2n1-c1cccc(C(=O)NCCc2ccc(S(N)(=O)=O)cc2)c1	.	7%	.	.	.	.	.	.
COc1ccc2c(c1)/C(=N/OC(=O)c1cccs1)CCC2	7%	-15%	-6%	-5%	-7	6	.	.
O=C(Nc1cccc(Cl)c1Cl)c1cc(S(=O)(=O)N2CCCCC2)ccc1F	.	3%	.	.	.	.	.	.
COc1ccc(-c2cn3nc(N4CCC(C(=O)Nc5ccccc5OC)CC4)sc3n2)cc1	.	5%	.	.	.	.	.	.
Cc1ccc(S(=O)(=O)Oc2ccccc2/C=N/N=C(N)N)cc1	-12%	-16%	18µM*	-1%	-1	6	16µM*	-27%	Menin-MLL HTRF=?
Cc1[nH][nH]c(=O)c1C(c1ccc(-c2cccc(C(=O)O)c2)o1)c1c(C)[nH][nH]c1=O	-26%	?	3%	?	0	-4	.	.
CCOC(=O)c1c(C)oc(NC(=O)COc2ccc(Cl)cc2C)c1C#N	4%	17%	-5%	-12%	-75*	-2	.	.
CC(C)CCC(CCN1CCCC1)c1ccc2c(c1)OCO2 (stereo unspecified)	1%	-1%	.	-5%	-105*	?	.	.
CCOC(=O)C(C)Sc1ccc2nnc(-c3ccc(OCC)cc3)n2n1 (stereo unspecified)	.	-2%	.	.	.	.	.	.
O=C(O)C1Nc2c(O)cccc2C2C=CCC12 (stereo unspecified)	.	14%	.	27µM*	-2	-1	10µM*	2.1µM*	Menin-MLL HTRF=5%
COC(=O)C(C)NC(=O)N1CCN(c2nnc(C)c3c(C)n(-c4ccc(Cl)cc4)nc23)CC1 (stereo unspecified)	.	9%	.	.	.	.	.	.
COc1cc(NC(=O)CSc2nc3ncccc3o2)cc(OC)c1	.	-2%	.	.	.	.	.	.
Cc1ccc(-c2cc(-c3ccccc3C)[nH]n2)c(O)c1	-6%	-7%	20µM*	1%	10	-5	5%	4%	Menin-MLL HTRF=-2%
COc1cc([N+](=O)[O-])c2ncsc2c1	17%	-11%	?	-14%	-3	1	.	.
COc1ccc([C@H]2C[C@H](n3cc(C4CC4)nn3)[C@@H](O)CN2CC2CCCCC2)cc1	.	.	.	7%	-84*	1	.	.
SMILES	CBFb-RUNX1 inh	VDR inh	MBNL1-CUG inh	PLK1 PBD inh	KCNH2 3.1 block	KCNH2 WT inh	MBNL1-CUG FRET	MBNL1 AlphaScrn	others
COc1ccc(-c2nc(SCC(=O)Nc3cc(C)on3)n[nH]2)cc1	3%	-9%	40µM*	-4%	15	-5	16µM*	-9%	Menin-MLL HTRF=?
c1coc(CNc2nc[n+]3c4c2ncn4CC3)c1	.	-15%	.	.	.	.	.	.
COCCNC(=O)CCC1CCN(Cc2ccc(-c3ccccc3)cc2)CC1	.	8%	16µM*	1%	-4	29	6.5µM*	4%	Menin-MLL HTRF=8.2µM*
Cn1nc(-c2ccc(Cl)cc2)nc2c(=O)n(C)c(=O)nc1-2	.	?	?	.	.	.	0.65µM*	0.26µM*	Menin-MLL HTRF=56%
O=C(NC1CCCCC1)c1ccccc1NC(=O)C1CC(=O)N(c2ccc(Cl)cc2)C1 (stereo unspecified)	-8%	9%	16µM*	?	-28	-2	20%	?	Menin-MLL HTRF=0%
Cc1cccc(N2CCN(C(=O)NCc3ccc(F)cc3)CC2)c1C	.	?	-1%	30µM*	-8	-9	.	.
CC(=O)Nc1ccc(NC(=O)c2cc(-c3cc(C)c(C)cc3O)n[nH]2)cc1	.	-16%	10µM*	1%	1	2	?	41µM*	Menin-MLL HTRF=-2%
CC(=O)N1c2ccc(S(=O)(=O)N3CCCCCC3)cc2CC1C(=O)NCc1cccc(F)c1 (stereo unspecified)	.	-1%	.	.	.	.	.	.
Nc1ccc(S(=O)(=O)N2CCOCCOCCOCCOCCOCC2)cc1	.	-25%	4%	?	-5	20	.	.
C/C1=C2N=C(/C=C3N=C(/C(C)=C4\[N-]C(C)(C5N=C1C(C)(CCC(=O)NCC(C)OP(=O)([O-])O[C@H]1C(O)C(n6cnc7cc(C)c(C)cc76)O[C@@H]1CO)C5CC(N)=O)C(C)(CC(N)=O)C4CCC(N)=O)C(C)(CC(N)=O)C\3CCC(N)=O)C(C)(C)C/2CCC(N)=O.[CH2-]C1OC(n2cnc3c(N)ncnc32)C(O)C1O.[Co] (stereo partly specified)	-13%	?	.	.	.	.	0.12µM*	5.2µM*
